# Screening data: PubChem, NMMLSC
# BoNT-F LC inh – blocks Botulinum neurotoxin F light chain protease | Multiplex microsphere protease cleavage assay, flow cytometry | inhibition, % at 10 µM | 0.22% of 360,000 active; in the data active means inhibition above about 35%, passing the limit was not always enough; inconclusive means no clear call, values can overlap the other calls
# BoNT-A LC inh2 – BoNT A light chain protease inhibition; multiplex microsphere protease substrate cleavage, flow cytometry; inhibition, % at 10 µM; 0.17% of 360,000 active; AID 588499
# Anthrax LF inh2 – inhibitors of Bacillus anthracis lethal factor protease; P15917; inhibition, % at 10 µM; 0.12% of 360,000 active; AID 588501; multiplex microsphere protease cleavage assay, LF
# Autofluor counter – compound fluorescence in toxin protease inhibitor counterscreen. compound autofluorescence counterscreen, microsphere flow cytometry; active compounds read high. fluorescence intensity (test concentration not listed). AID 624483. 3.1% of 360,000 active; in the data active means fluorescence intensity above about 16000; inconclusive means no clear call, values can overlap the other calls
# Numbers stand for hits; i = inactive; ? = inconclusive. In the library only some 3.5% were active in any assay of this set; here they are far more common. Unless noted, no stated cut-off is given here; in the data, active means inhibition above about 30%; inconclusive means no clear call, values can overlap the other calls; inactive means below that.
SMILES,BoNT-F LC inh,BoNT-A LC inh2,Anthrax LF inh2,Autofluor counter
COc1cc(NC(=O)c2ccco2)c(OC)cc1NC(=O)CSc1nnc(-c2cccs2)n1C,i,i,i,22652
COCCCN1C(=O)c2ccccc2C1C(=O)NC1CCCCCC1 (stereo not drawn),i,i,i,22972
COCCn1cc(C(=S)N2CCCCC2)c2ccccc21,i,i,i,i
CC(=O)Nc1ccc(/C=N/Nc2nncc3ccccc23)cc1,48,i,i,i
COc1ccc(C2=NO[C@@H]3C(=O)N(C4CCCCC4)C(=O)[C@H]23)cc1OC,i,i,i,22002
COc1cccc(-c2nc(CS(=O)(=O)CC(=O)Nc3cc(OC)ccc3OC)c(C)o2)c1,i,i,i,i
O=C(Cn1cnc2c(OCc3ccccc3)ncnc21)N[C@H](CO)Cc1cc2ccccc2[nH]1,i,i,i,i
Cc1cccc(C)c1OCc1n[nH]c(=S)o1,i,i,i,i
CCOc1nc(C)ccc1-c1noc(-c2ccco2)n1,i,i,i,20107
COc1ccc(Cl)cc1NC(=O)CN(C)C(C)C(=O)NC(=O)NC1CCCCC1 (stereo not drawn),i,i,i,i
CCN(CC)c1ccc2cc(-c3nnc(-c4ccncc4)o3)c(=O)oc2c1,i,i,i,24761
CN(Cc1cc2ccccc2[nH]c1=O)S(=O)(=O)c1ccccc1,i,i,i,i
CC/C(=C\c1ccc(N(C)C)cc1)c1ccncc1,i,i,i,i
COc1ccc(CN2CCCC(C(=O)c3ccc(Cl)cc3)C2)c(O)c1 (stereo not drawn),35,i,i,i
O=C(CSc1nnc(Cc2cccs2)n1CCc1ccccc1)N1CCCc2ccccc21,i,i,i,23460
O=C(Nc1ccc2c(c1)OCO2)c1ccc(CN2CCOCC2)cc1,i,i,i,i
O=C(CC(C(=O)N1CCc2ccccc21)n1ccnc1)NCC1CCCO1 (stereo not drawn),i,i,i,22602
COc1cc2nc(C3CC3)n(NC(=O)c3ccc(F)cc3)c(=O)c2cc1OC,i,?,i,24457
Cc1ccc(C(CC(=O)O)NC(=O)CCNC(=O)c2ccco2)cc1 (stereo not drawn),i,i,i,?
O=C(O)C1CCCN1S(=O)(=O)c1ccc2[nH]c(=O)c(=O)[nH]c2c1 (stereo not drawn),i,i,i,25018
CCN1C(=O)C(O)(CC(=O)c2ccc3c(c2)OCCO3)c2ccccc21 (stereo not drawn),i,i,i,i
CCSC1=C(C#N)C2(CCCCC2)C(C#N)=C(N)N1,i,i,i,i
Cc1c(/C=N/NC(=O)c2cccnc2)c2ccccc2n1Cc1ccccc1,i,i,i,24760
N#C/C(=C/C=C/c1ccccc1)C(=O)Nc1ccccc1,i,?,i,18225
CCc1cc(C(=O)OC)c(NC(=O)CCC(=O)O)s1,i,i,i,21823
SMILES,BoNT-F LC inh,BoNT-A LC inh2,Anthrax LF inh2,Autofluor counter
COc1ccccc1NC(=O)CNS(=O)(=O)c1ccccc1,i,?,i,21927
CCN(CC(=O)Nc1c(F)cccc1F)C(=O)c1nc2nc(C)cc(C)n2n1,i,i,i,i
CCCCNC(=O)c1ccc(CS(=O)(=O)c2cccc(C(F)(F)F)c2)o1,i,i,i,21163
CC[C@]12c3[nH]c4cc(-c5ccco5)ccc4c3CCN1C(=O)[C@@H](CC(=O)NC(C)(C)C)C[C@@H]2C(=O)N1CCN(C(=O)c2ccco2)CC1,i,i,i,i
Cc1ccc(NC(=O)C2CCN(C(=O)NC3CCCCC3)CC2)cc1Cl,i,i,i,i
Cc1nnc(SCC(=O)N2CCC(C(N)=O)CC2)s1,i,i,i,i
COc1ccc(-c2c(C)c3ccc(O)cc3oc2=O)cc1OC,i,i,i,i
COCc1ccccc1C1=CC(=O)C[C@H](c2ccc(F)cc2)C1,i,i,i,i
CC(=O)Nc1nonc1NC(=O)CSc1ccccn1,i,i,i,?
O=C(Cc1ccccc1[N+](=O)[O-])Nc1ccc(S(=O)(=O)N2CCCC2)cc1,?,i,i,?
O=C(CSc1nnnn1-c1ccccc1)c1cc2ccccc2oc1=O,i,i,i,i
C=C1C(=O)C23C(O)C1CCC2C12CCCC(C)(COC(C)=O)C1C(O)C3(O)OC2 (stereo not drawn),i,i,i,i
COC(=O)C1=C(C)NC(=S)NC1c1ccc(OCC(=O)N2CCCCC2)c(OC)c1 (stereo not drawn),i,i,i,i
CC(C)C[C@H]1CN(CCCC[C@@H]2CNC(=O)C(=O)N2CC2CCCCC2)C(=O)C(=O)N1CCC1CCCCC1,i,i,i,i
CCN(CC)C(=O)CSc1nnc(CCNC(=O)OC(C)(C)C)o1,i,i,i,23519
CCOC(=O)c1sc2c(c1C)c(=O)c(C(=O)OCC)cn2CC,i,i,i,19706
O=C(/C=C/c1ccccc1Cl)NCc1ccccc1,i,i,i,20859
CC1(C(=O)NS(=O)(=O)c2ccc3c(c2)CCO3)CCN1C(=O)c1ccccc1CCc1ccccc1 (stereo not drawn),i,i,i,i
COc1ccccc1Oc1cc(F)nc(N)n1,i,?,i,17544
COC(=O)c1cc(NC(=O)C2COc3ccccc3O2)ccc1Cl (stereo not drawn),i,i,i,21646
O=S(=O)(Nc1ccc(Cc2ccncc2)cc1)c1ccc(Br)s1,i,i,i,16939
O=C(Cn1c(=O)n(Cc2ccco2)c(=O)c2c3c(sc21)CCCC3)Nc1ccccc1,i,i,i,i
Cc1cc(Nc2ccccc2C(=O)O)nc2nc3ccccc3c(=O)n12,i,i,i,16916
CCOC(=O)c1cnc(-n2nc(C)cc2C)nc1NCCO,i,i,i,22604
Cc1cc(C)c2nc(SCCc3ccccc3)nc(C)c2c1,i,i,i,i
SMILES,BoNT-F LC inh,BoNT-A LC inh2,Anthrax LF inh2,Autofluor counter
CCOc1cc(/C=C(\C#N)c2[nH]nc(N)c2C#N)ccc1O,i,i,i,23984
CCOC(=O)c1cccc(S(=O)(=O)N(CCO)Cc2cc3cc(OC)c(OC)cc3[nH]c2=O)c1,i,i,i,24123
O=C(Nc1ccccc1)N(CCCN1CCOCC1)Cc1ccccc1F,i,i,i,i
O=C(NCc1cccnc1)C1CCCN(Cc2cnn(-c3ccccc3)c2-n2cccc2)C1 (stereo not drawn),i,i,i,23887
CCn1c(SCC(=O)N2CCCCCC2)nc2ccccc2c1=O,i,i,i,i
C=CCn1c(SCC(N)=O)nnc1-c1cc(Br)ccc1O,i,?,i,21322
COc1ccccc1NC(=O)CCNS(=O)(=O)c1ccc2c(c1)CCN2C(C)=O,i,i,i,i
CN(C)S(=O)(=O)c1ccc(C(=O)N(c2ccccn2)c2ccccn2)cc1,i,i,i,22500
COC(=O)c1ccc2c(=O)[nH]c(COC(=O)c3cccc(S(=O)(=O)N4CCOCC4)c3)nc2c1,i,i,i,i
CS(=O)(=O)N1CCN(C(=O)c2ccc(Br)s2)CC1,i,i,i,20324
CCN1C(=O)c2ccc(C(=O)NCc3ccc4c(c3)OCO4)cc2C1=O,i,i,i,16137
Cn1c(SCc2ccccc2Cl)nnc1-c1cnccn1,i,i,i,i
COC(=O)CSc1nnc(CNC(=O)c2ccc(S(=O)(=O)N3CCCCC3)cc2)n1C,i,i,i,24100
Cc1ccc(C)c(NC(=O)CSc2nnc(CCNC(=O)OC(C)(C)C)o2)c1,i,i,i,i
